Laboratory results as given in PubChem BioAssay AID1159580 (chemical genetic matrix, 2015).
The whole screen tested about 5,500 compounds, of which about 2,000 (36%) were called active. Roughly 18% stayed inconclusive and do not appear here. Cut-off read from the data, not from the text of the source: active = normalized growth mostly below about 0.91 (no sharp cut-off); inconclusive = no clear call, values can overlap the other calls; inactive = mostly above about 0.92. This is one part of the list.

Assay: chemical genetic growth profiling, strain panel (AID 1159580);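 note: tested at 20 µM; growth read once vehicle control cultures reached saturation at 30 °C; 1 = growth at the plate median or of vehicle wells; lower values mean less growth of the strain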
Conditions: growth OD

Measured: normalized growth

CC(=O)N[C@@H](CCC(=O)O)C(=O)O
inactive: S. cerevisiae deletion strains, locus YJR075W, strain HOC1, stronger effect = lower value 1 | S. cerevisiae deletion strains, locus YKL009W, strain mrt4, stronger effect = lower value 1.06 | S. cerevisiae deletion strains, locus YKL068W, stronger effect = lower value 0.995 | S. cerevisiae deletion strains, locus YKL085W, strain MDH1 (second series), stronger effect = lower value 1.01 | S. cerevisiae deletion strains, locus YKL085W, strain MDH1, stronger effect = lower value 1.01 | S. cerevisiae deletion strains, locus YKL160W, strain elf1, stronger effect = lower value 1.04 | S. cerevisiae deletion strains, locus YKL190W, strain CNB1, stronger effect = lower value 1.01 | S. cerevisiae deletion strains, locus YKR001C, strain vps1, stronger effect = lower value 1.01 | S. cerevisiae deletion strains, locus YKR026C, strain gcn3, stronger effect = lower value 1.01 | S. cerevisiae deletion strains, locus YKR091W, strain srl3, stronger effect = lower value 1.02 | S. cerevisiae deletion strains, locus YLL001W, strain dnm1, stronger effect = lower value 0.996 | S. cerevisiae deletion strains, locus YLL026W, stronger effect = lower value 1.01 | S. cerevisiae deletion strains, locus YLL041C, strain sdh2, stronger effect = lower value 1.03 | S. cerevisiae deletion strains, locus YLR027C, strain aat2, stronger effect = lower value 1.02 | S. cerevisiae deletion strains, locus YLR039C, strain RIC1, stronger effect = lower value 1.02 | S. cerevisiae deletion strains, locus YLR058C, strain SHM2, stronger effect = lower value 0.999 | S. cerevisiae deletion strains, locus YLR102C, strain apc9, stronger effect = lower value 1.01 | S. cerevisiae deletion strains, locus YLR113W, strain HOG1, stronger effect = lower value 0.999 | S. cerevisiae deletion strains, locus YLR221C, strain rsa3, stronger effect = lower value 1 | S. cerevisiae deletion strains, locus YLR258W, strain gsy2, stronger effect = lower value 1.03 | S. cerevisiae deletion strains, locus YLR262C, strain YPT6 (second series), stronger effect = lower value 1.03 | S. cerevisiae deletion strains, locus YLR262C, strain YPT6, stronger effect = lower value 0.998 | S. cerevisiae deletion strains, locus YLR268W, strain sec22, stronger effect = lower value 1.06 | S. cerevisiae deletion strains, locus YLR320W, strain mms22, stronger effect = lower value 1.01 | S. cerevisiae deletion strains, locus YLR330W, strain CHS5, stronger effect = lower value 1.01 | S. cerevisiae deletion strains, locus YLR342W, strain FKS1 (second series), stronger effect = lower value 1.05 | S. cerevisiae deletion strains, locus YLR342W, strain FKS1, stronger effect = lower value 1.01 | S. cerevisiae deletion strains, locus YLR357W, strain rsc2, stronger effect = lower value 0.997 | S. cerevisiae deletion strains, locus YLR370C, strain arc18, stronger effect = lower value 1.02 | S. cerevisiae deletion strains, locus YLR371W, strain rom2, stronger effect = lower value 1 | S. cerevisiae deletion strains, locus YLR384C, strain iki3, stronger effect = lower value 1.01 | S. cerevisiae deletion strains, locus YLR418C, strain cdc73, stronger effect = lower value 1.01 | S. cerevisiae deletion strains, locus YML016C, strain PPZ1, stronger effect = lower value 1 | S. cerevisiae deletion strains, locus YML032C, strain rad52, stronger effect = lower value 1.03 | S. cerevisiae deletion strains, locus YML120C, strain ndi1, stronger effect = lower value 1.01 | S. cerevisiae deletion strains, locus YML124C, strain tub3, stronger effect = lower value 1.01 | S. cerevisiae deletion strains, locus YMR058W, strain fet3, stronger effect = lower value 1.02 | S. cerevisiae deletion strains, locus YMR078C, strain ctf18, stronger effect = lower value 1.01 | S. cerevisiae deletion strains, locus YMR125W, strain sto1, stronger effect = lower value 1.01 | S. cerevisiae deletion strains, locus YMR129W, stronger effect = lower value 1.01 | S. cerevisiae deletion strains, locus YMR205C, strain PFK2, stronger effect = lower value 1.01 | S. cerevisiae deletion strains, locus YMR223W, strain ubp8, stronger effect = lower value 1 | S. cerevisiae deletion strains, locus YMR231W, strain pep5, stronger effect = lower value 1.02 | S. cerevisiae deletion strains, locus YMR263W, strain SAP30, stronger effect = lower value 1.01 | S. cerevisiae deletion strains, locus YMR307W, strain GAS1, stronger effect = lower value 1.04 | S. cerevisiae deletion strains, locus YNL067W, strain RPL9B, stronger effect = lower value 1.01 | S. cerevisiae deletion strains, locus YNL071W, strain lat1, stronger effect = lower value 1.02 | S. cerevisiae deletion strains, locus YNL153C, strain GIM3, stronger effect = lower value 1.01 | S. cerevisiae deletion strains, locus YNL183C, strain NPR1, stronger effect = lower value 0.907 | S. cerevisiae deletion strains, locus YNL209W, strain ssb2, stronger effect = lower value 1.03 | S. cerevisiae deletion strains, locus YNL233W, strain BNI4, stronger effect = lower value 1.01 | S. cerevisiae deletion strains, locus YNL248C, strain rpa49, stronger effect = lower value 1.02 | S. cerevisiae deletion strains, locus YNL250W, strain rad50, stronger effect = lower value 1 | S. cerevisiae deletion strains, locus YNL271C, strain bni1, stronger effect = lower value 1.02 | S. cerevisiae deletion strains, locus YNL298W, strain CLA4, stronger effect = lower value 1.01 | S. cerevisiae deletion strains, locus YNL307C, strain MCK1, stronger effect = lower value 1.02 | S. cerevisiae deletion strains, locus YNL322C, strain KRE1 (second series), stronger effect = lower value 1.01 | S. cerevisiae deletion strains, locus YNR049C, strain mso1, stronger effect = lower value 1.02 | S. cerevisiae deletion strains, locus YNR052C, strain pop2, stronger effect = lower value 1.02 | S. cerevisiae deletion strains, locus YOL006C, strain TOP1, stronger effect = lower value 1.06 | S. cerevisiae deletion strains, locus YOL012C, strain htz1 0.888 | S. cerevisiae deletion strains, locus YOL147C, strain pex11, stronger effect = lower value 1.01 | S. cerevisiae deletion strains, locus YOR001W, strain rrp6, stronger effect = lower value 0.988 | S. cerevisiae deletion strains, locus YOR061W, strain CKA2, stronger effect = lower value 1.01 | S. cerevisiae deletion strains, locus YOR069W, strain VPS5, stronger effect = lower value 1.01 | S. cerevisiae deletion strains, locus YOR070C, strain gyp1, stronger effect = lower value 1.03 | S. cerevisiae deletion strains, locus YOR080W, strain dia2, stronger effect = lower value 1.04 | S. cerevisiae deletion strains, locus YOR083W, strain WHI5, stronger effect = lower value 1.03 | S. cerevisiae deletion strains, locus YOR106W, strain vam3, stronger effect = lower value 1.03 | S. cerevisiae deletion strains, locus YOR136W, strain idh2, stronger effect = lower value 0.993 | S. cerevisiae deletion strains, locus YOR144C, strain elg1, stronger effect = lower value 1.01 | S. cerevisiae deletion strains, locus YOR184W, strain ser1, stronger effect = lower value 1.02 | S. cerevisiae deletion strains, locus YOR231W, strain MKK1, stronger effect = lower value 0.973 | S. cerevisiae deletion strains, locus YOR265W, strain rbl2, stronger effect = lower value 1.01 | S. cerevisiae deletion strains, locus YOR270C, strain vph1, stronger effect = lower value 1.11 | S. cerevisiae deletion strains, locus YOR290C, strain snf2, stronger effect = lower value 1.05 | S. cerevisiae deletion strains, locus YOR316C, strain cot1, stronger effect = lower value 1 | S. cerevisiae deletion strains, locus YPL051W, strain arl3, stronger effect = lower value 1.03 | S. cerevisiae deletion strains, locus YPL055C, strain LGE1, stronger effect = lower value 0.977 | S. cerevisiae deletion strains, locus YPL078C, strain atp4, stronger effect = lower value 1.03 | S. cerevisiae deletion strains, locus YPL106C, strain sse1, stronger effect = lower value 1.02 | S. cerevisiae deletion strains, locus YPL240C, strain hsp82, stronger effect = lower value 1.03 | S. cerevisiae deletion strains, locus YPL256C, strain CLN2, stronger effect = lower value 0.956 | S. cerevisiae deletion strains, locus YPR119W, strain clb2, stronger effect = lower value 1 | S. cerevisiae deletion strains, locus YPR141C, strain kar3, stronger effect = lower value 1.01 | S. cerevisiae deletion strains, locus YPR163C, strain tif3, stronger effect = lower value 1.01 | S. cerevisiae deletion strains, locus YPR167C, strain met16, stronger effect = lower value 1 | S. cerevisiae deletion strains, strain wtn01, stronger effect = lower value 1.02 | S. cerevisiae strains, strain wild type, stronger effect = lower value 1.01
